Laboratory results from PMC4336329 (PLoS ONE, 2015).
Out of some 310,000 compounds screened, about 14,000 (4.5%) showed an effect of 50% or more. The effect is printed as a negative number. Only a selection was taken, and strong results are over-represented in it overall.

Each compound was assayed against human ether-à-go-go-related gene (hERG) potassium channel (human, UniProt Q12809) (assay: primary screen, population patch clamp on CHO cells stably expressing hERG; higher = less effect of the substance).
human ether-à-go-go-related gene (hERG) potassium channel, sequence (Q12809 whole entry, looked up): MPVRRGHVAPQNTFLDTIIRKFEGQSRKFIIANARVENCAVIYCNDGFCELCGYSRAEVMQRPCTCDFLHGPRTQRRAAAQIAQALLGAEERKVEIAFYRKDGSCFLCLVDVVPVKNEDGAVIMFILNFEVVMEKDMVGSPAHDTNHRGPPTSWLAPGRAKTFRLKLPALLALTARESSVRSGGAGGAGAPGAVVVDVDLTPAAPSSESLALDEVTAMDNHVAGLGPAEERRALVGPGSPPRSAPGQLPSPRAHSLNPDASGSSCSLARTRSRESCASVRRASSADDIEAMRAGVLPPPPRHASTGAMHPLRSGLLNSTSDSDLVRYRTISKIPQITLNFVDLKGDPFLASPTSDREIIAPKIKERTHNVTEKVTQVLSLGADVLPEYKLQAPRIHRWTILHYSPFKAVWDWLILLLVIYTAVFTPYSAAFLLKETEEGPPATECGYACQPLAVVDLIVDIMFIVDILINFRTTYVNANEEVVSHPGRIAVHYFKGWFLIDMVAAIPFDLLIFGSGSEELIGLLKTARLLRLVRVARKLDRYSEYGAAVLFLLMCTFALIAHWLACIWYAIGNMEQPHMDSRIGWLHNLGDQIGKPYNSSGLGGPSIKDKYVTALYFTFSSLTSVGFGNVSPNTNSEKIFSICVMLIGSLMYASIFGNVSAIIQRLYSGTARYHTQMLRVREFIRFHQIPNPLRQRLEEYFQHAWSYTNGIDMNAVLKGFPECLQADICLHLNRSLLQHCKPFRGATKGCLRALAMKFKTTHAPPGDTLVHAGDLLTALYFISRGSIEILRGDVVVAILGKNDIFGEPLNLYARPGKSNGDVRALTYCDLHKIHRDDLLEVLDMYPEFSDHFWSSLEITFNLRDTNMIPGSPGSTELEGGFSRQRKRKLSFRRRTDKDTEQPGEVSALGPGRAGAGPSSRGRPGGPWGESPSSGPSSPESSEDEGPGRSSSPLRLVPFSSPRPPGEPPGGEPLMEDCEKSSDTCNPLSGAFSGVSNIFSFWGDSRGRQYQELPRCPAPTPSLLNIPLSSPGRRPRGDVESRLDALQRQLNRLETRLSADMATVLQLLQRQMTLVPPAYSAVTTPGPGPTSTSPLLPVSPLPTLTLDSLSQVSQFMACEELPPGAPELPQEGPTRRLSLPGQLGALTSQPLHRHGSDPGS
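Note: peak tail current of the secondary pulse compared with the same well before compound.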

| SMILES | hERG current change (%, negative = inhibition) at 10uM [%] |
| --- | --- |
| Cc1ccc(S(=O)(=O)Nc2ccccc2C(=O)Nc2nc(-c3ccc(F)cc3)cs2)cc1 | 9.22 |
| CC1=C(C/C=C(\C)CCCC(C)CCCC(C)CCCC(C)C)C(=O)c2ccccc2C1=O (stereo not drawn) | 25.4 |
| COc1ccc(C)cc1S(=O)(=O)N1CCN(S(=O)(=O)c2cc(C)ccc2OC)CC1 | -1.43 |
| CSc1cccc(NC(=S)N(CCN(C)C)C(C)c2ccccn2)c1 (stereo not drawn) | -36.2 |
| C(=N\N(Cc1ccccc1)c1ccccc1)/c1ccco1 | -11.5 |
| Cl.O=C(CCN1CCC(c2ccccc2)C1)c1ccccc1 (stereo not drawn) | -35.8 |
| S=c1[nH]cnc2scc(-c3ccc(Br)cc3)c12 | 0.154 |
| CC(C)(C)OC(=O)NCCCCCNC(=O)c1[nH]cnc1C(=O)NC1CCN(C(=O)OC(C)(C)C)CC1 | -78.1 |
| c1coc(-c2cc(C3CCNCC3)[nH]n2)c1 | 15.5 |
| O=C(Nc1ccccc1C(F)(F)F)c1cc(S(=O)(=O)N2CCC3(CC2)OCCO3)ccc1F | -17.1 |
| Cc1cc(OCC(=O)NNC(=O)CCc2ccccc2)ccc1Br | 17.6 |
| COC(=O)C1=CN(c2ccc(Cl)cc2)C=C(C(=O)OC)C1c1ccc([N+](=O)[O-])cc1 | 16.2 |
| COc1ccc(/C=N/N=C2\SC(CC(=O)O)C(=O)N2c2ccccc2)c(OC)c1 (stereo not drawn) | 4.13 |
| Cc1ccc(NC(=S)NC(=O)/C=C/c2ccco2)c(O)c1 | 2.91 |
| COc1ccc(/C=C/C(=O)c2ccc(O)cc2)cc1CN1CCOCC1 | -11.3 |
| CCN1CSC(=S)N(Cc2ccccc2)C1 | 12.2 |
| C[C@H](NS(=O)(=O)c1ccc2c(c1)OCCCO2)C(=O)N1CCN(Cc2ccc(C#N)cc2)CC1 | -61.1 |
| CCN(CC)CCN(C(=O)c1cc(Cl)sc1Cl)c1nc2cc3c(cc2s1)OCO3.Cl | -24.7 |
| O=[N+]([O-])c1ccc(NCc2ccccc2)c2nonc12 | 19.7 |
| COc1ccc(N2C(=O)CCC2=O)c(OC)c1 | 20.7 |
| CC1Cn2c(nc(=O)c3c2NCN(CCc2ccccc2)C3)S1 (stereo not drawn) | 13.5 |
| CC(C)n1c(CN2CCN(C(=O)c3ccco3)CC2)nc2c1c(=O)n(C)c(=O)n2C | -7.57 |
| CCc1nc(C#N)c(N2CCOCC2)o1 | 2.54 |
| O=C(COC(=O)c1ccc(F)c(S(=O)(=O)N2CCOCC2)c1)c1ccc(Cl)cc1 | -31.1 |
